The text below walks through data of the OligoGym collection.
Note: reference of the scale not given here.

The first experiment addresses AP1S1. As to the kind of experiment: pooled miR-30 sensor sort-seq; sequence = guide strand. The settings on record: shRNA.
Regarding TTCAGCACACTCTTCTTGGAGG, the sensor-assay potency score (higher = more potent) was -0.8.

Take ATCTCTTATAGACAACTTTGAG: the sensor-assay potency score (higher = more potent) is -0.956.

TTCCGTTCCTTGTCCGAAGTGG registered a sensor-assay potency score (higher = more potent) of 0.268.

TTTGTCTAAGAGCTCCACGTAT: the sensor-assay potency score (higher = more potent) was -0.832.

In turn, TAGACAACTTTGAGGTCCCTCC yielded a sensor-assay potency score (higher = more potent) of -0.899.

Another experiment deals with AP2B1. The experiment is described as above. As to conditions: shRNA.
With TAGAGAATCCAGAAATCCCTGA, the sensor-assay potency score (higher = more potent) amounted to 0.164.

For TTTCATTGTTGAGTTCAGCTTT, the sensor-assay potency score (higher = more potent) was determined as 0.578.

Regarding TTTCAGTTCTGCCAGAACCTGA, the sensor-assay potency score (higher = more potent) is -0.77.

With TAACAATTCTAGAAACTTCATT, the sensor-assay potency score (higher = more potent) was -0.559.

Sequence TAATCTGAAACTGAAGTTCATT had a sensor-assay potency score (higher = more potent) of -0.631.

In turn, TTCATCGTGAAAACCCTCCAGG gave a sensor-assay potency score (higher = more potent) of -0.0807.

Sequence TAGCATATTCTTTCAGTTCTGC registered a sensor-assay potency score (higher = more potent) of 0.583.

Sequence TAAATGACATTCCTTAATCTGA showed a sensor-assay potency score (higher = more potent) of -0.695.

TCATCCTTCAAGCACTTGCGGA gave a sensor-assay potency score (higher = more potent) of -1.05.

The sequence TTGTTGTTTTGCAACTTGCTGG returned a sensor-assay potency score (higher = more potent) of -0.34.

Take AATAGTATAAACATTGTTGTTT: the sensor-assay potency score (higher = more potent) was -0.183.

Turning to AAAGAGAGAACTAACATCCTTC, the sensor-assay potency score (higher = more potent) is 0.773.

In turn, TAGAAGATCACCTTGAGAGGGG displayed a sensor-assay potency score (higher = more potent) of 0.529.

The sequence TTAGTTCAAATATTTCTCCTTT displayed a sensor-assay potency score (higher = more potent) of 0.546.

The sequence TTTCTAGTAACTCATCTGCATT showed a sensor-assay potency score (higher = more potent) of -1.34.

Turning to TTCAGATCAAGTAAGTTGCTGT, the sensor-assay potency score (higher = more potent) turned out to be 1.15.

On to TCGAACAAAGTCAACATCCACC, for which the sensor-assay potency score (higher = more potent) is -0.757.

The sequence TAGTTCCAGATTGTCAGTCTGC gave a sensor-assay potency score (higher = more potent) of -0.496.

For the sequence TTGTTTTGCAACTTGCTGGAAA, the sensor-assay potency score (higher = more potent) is -0.458.

On to TTTAGTTCAAATATTTCTCCTT, for which the sensor-assay potency score (higher = more potent) came to 0.5.

The sequence TATTGTAGTAGTCAGAATCCTT returned a sensor-assay potency score (higher = more potent) of 0.0218.

For TTCTGTAATTTTGTCTACCCGG, the sensor-assay potency score (higher = more potent) was -1.02.

Turning to TTCATTAGGACTTTTACCGCTG, the sensor-assay potency score (higher = more potent) was 0.615.

As to TTGTTTTTCACAGCCACCTGGA, the sensor-assay potency score (higher = more potent) is -0.558.
